# Values without a mark were called inactive.
# Legend:
# Experiment in all cases: log2 ratio of Biotin-Ahx-Ub-VS probe labelling (fragment/DMSO); higher = less target engagement (more negative = stronger competition), active = hit call of the paper (q ≤ 0.05, log2 ratio ≤ -1)
# Conditions in all cases: compound concentration: 200 uM; treatment time: 3 h
# USP19 = target: T1, USP19 (UniProt O94966)
# T1 sequence (whole entry): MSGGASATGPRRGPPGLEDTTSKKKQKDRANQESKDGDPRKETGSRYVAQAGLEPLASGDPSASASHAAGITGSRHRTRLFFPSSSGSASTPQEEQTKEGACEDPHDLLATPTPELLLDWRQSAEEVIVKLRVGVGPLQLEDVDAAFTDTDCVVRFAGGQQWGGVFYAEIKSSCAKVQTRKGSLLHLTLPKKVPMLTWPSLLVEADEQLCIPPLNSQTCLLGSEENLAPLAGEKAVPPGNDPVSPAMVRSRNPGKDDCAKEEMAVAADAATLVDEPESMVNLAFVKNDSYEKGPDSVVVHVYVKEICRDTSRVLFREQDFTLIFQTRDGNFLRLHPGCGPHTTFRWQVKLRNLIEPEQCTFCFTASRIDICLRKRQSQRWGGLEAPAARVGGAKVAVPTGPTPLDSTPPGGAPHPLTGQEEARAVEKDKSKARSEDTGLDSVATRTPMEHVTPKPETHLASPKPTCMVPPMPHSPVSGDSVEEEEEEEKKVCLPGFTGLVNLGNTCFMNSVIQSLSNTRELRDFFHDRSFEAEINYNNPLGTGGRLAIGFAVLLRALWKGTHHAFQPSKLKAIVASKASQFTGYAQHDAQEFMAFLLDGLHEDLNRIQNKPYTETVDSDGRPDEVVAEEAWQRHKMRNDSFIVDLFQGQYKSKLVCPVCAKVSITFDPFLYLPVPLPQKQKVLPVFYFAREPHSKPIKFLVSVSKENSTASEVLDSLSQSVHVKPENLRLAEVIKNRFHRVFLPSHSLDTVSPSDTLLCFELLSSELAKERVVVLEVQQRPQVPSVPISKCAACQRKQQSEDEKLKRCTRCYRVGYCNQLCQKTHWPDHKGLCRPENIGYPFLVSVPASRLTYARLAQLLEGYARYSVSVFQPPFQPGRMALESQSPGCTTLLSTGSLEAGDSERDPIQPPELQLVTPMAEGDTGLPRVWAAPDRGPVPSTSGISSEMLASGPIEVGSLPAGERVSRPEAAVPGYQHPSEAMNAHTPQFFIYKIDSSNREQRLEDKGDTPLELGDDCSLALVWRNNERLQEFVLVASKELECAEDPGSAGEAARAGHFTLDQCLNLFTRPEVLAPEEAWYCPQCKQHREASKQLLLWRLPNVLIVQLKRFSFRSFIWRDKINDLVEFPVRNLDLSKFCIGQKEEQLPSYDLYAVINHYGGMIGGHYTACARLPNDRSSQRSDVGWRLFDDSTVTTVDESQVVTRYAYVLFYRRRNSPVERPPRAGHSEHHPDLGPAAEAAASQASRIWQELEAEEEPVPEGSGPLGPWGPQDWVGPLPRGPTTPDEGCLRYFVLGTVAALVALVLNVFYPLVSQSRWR
# Method in brief: (§1)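 Triplicate samples of HEK293T lysate, 495 µg each, received fragment at 200 µM or vehicle for 3 h, followed by Biotin-Ahx-Ub-VS (0.5 µM final) for 1 h. After NeutrAvidin enrichment of labelled DUBs and LysC/trypsin digestion, peptides were run by diaPASEF LC-MS/MS. The values are average log2 fragment/vehicle ratios from global-median-normalised Spectronaut label-free quantities, tested by unpaired t-test on proteins having ≥2 unique peptides.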
# USP24 = USP24 (UniProt Q9UPU5)
# Sequence of USP24 (Q9UPU5 whole entry): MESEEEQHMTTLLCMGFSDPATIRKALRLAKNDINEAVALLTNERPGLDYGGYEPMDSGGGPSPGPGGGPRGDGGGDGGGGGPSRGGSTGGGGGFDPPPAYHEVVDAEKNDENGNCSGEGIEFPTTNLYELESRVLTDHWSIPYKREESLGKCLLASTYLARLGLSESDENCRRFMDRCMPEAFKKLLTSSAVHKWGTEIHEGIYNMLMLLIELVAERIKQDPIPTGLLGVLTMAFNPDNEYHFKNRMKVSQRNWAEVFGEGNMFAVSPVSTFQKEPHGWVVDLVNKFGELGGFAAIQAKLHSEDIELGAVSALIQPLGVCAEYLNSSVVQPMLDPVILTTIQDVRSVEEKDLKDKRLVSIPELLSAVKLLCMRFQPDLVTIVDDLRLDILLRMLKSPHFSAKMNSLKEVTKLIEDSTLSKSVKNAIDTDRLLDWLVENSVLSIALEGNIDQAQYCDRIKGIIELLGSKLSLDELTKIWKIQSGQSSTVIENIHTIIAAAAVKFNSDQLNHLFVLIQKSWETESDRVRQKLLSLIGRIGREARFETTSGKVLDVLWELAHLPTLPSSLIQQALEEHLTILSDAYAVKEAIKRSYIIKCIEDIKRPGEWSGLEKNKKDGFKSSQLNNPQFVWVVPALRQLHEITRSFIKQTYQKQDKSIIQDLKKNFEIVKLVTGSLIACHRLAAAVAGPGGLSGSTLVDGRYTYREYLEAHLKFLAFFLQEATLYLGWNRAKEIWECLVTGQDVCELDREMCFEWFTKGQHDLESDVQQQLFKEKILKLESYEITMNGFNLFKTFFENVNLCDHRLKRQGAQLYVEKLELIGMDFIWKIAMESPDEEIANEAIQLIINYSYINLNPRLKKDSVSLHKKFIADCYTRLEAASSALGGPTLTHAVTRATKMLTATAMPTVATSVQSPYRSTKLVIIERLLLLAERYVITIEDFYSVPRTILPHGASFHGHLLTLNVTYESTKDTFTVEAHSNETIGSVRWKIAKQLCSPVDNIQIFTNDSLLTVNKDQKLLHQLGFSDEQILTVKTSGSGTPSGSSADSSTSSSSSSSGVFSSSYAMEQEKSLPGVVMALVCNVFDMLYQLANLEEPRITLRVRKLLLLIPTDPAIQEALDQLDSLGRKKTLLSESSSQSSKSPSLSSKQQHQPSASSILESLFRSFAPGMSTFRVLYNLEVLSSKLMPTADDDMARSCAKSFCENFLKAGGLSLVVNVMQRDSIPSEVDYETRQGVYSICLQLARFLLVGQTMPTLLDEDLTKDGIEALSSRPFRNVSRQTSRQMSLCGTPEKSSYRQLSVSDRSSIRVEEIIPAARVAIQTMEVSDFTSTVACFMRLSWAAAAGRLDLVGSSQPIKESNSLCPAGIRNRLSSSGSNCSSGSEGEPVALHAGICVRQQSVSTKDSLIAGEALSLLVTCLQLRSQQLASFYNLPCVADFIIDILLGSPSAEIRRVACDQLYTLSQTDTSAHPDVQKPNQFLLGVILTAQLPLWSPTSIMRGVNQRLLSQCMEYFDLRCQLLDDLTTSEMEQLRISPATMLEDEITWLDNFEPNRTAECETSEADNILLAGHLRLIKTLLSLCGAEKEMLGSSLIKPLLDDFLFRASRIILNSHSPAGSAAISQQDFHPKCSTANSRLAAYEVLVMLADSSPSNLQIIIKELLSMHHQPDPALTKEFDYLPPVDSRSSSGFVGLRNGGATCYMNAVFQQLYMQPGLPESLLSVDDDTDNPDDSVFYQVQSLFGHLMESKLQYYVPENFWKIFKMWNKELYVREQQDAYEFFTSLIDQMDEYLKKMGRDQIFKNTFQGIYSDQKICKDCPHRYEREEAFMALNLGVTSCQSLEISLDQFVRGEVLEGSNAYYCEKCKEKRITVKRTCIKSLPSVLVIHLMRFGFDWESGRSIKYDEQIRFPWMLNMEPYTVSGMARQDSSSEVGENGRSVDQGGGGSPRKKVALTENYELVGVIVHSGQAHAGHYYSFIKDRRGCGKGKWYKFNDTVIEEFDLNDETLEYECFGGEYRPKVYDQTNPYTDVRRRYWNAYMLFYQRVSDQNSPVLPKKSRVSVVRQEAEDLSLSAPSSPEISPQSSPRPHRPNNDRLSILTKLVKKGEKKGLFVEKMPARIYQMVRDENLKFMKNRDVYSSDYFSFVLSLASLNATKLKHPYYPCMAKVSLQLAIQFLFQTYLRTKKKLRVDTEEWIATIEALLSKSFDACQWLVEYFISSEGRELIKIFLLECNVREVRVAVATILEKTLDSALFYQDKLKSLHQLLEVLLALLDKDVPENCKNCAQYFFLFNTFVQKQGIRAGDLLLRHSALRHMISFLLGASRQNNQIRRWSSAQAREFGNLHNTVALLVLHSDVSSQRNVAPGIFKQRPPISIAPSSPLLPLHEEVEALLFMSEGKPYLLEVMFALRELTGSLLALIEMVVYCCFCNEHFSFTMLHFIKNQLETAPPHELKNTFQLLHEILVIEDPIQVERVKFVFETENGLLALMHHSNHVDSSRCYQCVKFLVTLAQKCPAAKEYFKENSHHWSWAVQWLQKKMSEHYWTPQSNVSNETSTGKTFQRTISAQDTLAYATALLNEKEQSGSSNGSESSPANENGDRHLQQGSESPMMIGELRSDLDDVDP
# Method in brief: as §1
# USP25 = target: T2, USP25 (UniProt Q9UHP3)
# T2 sequence (whole entry): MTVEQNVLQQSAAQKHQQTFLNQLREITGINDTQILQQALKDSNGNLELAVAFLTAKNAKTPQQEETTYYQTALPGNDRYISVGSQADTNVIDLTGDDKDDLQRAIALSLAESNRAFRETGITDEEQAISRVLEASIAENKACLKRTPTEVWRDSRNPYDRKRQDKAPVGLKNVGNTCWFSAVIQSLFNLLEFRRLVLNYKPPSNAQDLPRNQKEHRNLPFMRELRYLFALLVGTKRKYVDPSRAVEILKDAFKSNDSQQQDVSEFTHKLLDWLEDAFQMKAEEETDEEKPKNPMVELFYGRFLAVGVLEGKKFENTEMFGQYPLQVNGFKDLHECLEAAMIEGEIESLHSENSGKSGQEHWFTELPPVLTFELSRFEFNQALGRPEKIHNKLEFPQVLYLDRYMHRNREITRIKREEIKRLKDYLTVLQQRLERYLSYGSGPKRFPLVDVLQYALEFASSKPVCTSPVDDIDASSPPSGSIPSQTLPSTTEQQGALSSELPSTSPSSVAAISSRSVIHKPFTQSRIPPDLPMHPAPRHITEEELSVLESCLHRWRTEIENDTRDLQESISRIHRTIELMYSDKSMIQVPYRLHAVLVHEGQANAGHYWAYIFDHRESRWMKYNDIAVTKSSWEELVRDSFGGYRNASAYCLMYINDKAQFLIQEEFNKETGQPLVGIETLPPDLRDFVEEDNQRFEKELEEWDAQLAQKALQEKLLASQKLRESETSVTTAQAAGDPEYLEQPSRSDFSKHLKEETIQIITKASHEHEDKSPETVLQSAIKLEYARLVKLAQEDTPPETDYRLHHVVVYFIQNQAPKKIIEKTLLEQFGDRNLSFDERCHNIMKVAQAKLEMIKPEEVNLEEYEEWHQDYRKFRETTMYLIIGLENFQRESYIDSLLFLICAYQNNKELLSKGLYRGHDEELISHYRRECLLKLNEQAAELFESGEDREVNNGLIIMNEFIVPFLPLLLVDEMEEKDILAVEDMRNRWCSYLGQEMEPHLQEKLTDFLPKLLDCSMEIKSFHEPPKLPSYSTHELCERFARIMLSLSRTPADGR
# Method in brief: as §1
# USP28 = target: T3, USP28 (UniProt Q96RU2)
# T3 sequence (whole entry): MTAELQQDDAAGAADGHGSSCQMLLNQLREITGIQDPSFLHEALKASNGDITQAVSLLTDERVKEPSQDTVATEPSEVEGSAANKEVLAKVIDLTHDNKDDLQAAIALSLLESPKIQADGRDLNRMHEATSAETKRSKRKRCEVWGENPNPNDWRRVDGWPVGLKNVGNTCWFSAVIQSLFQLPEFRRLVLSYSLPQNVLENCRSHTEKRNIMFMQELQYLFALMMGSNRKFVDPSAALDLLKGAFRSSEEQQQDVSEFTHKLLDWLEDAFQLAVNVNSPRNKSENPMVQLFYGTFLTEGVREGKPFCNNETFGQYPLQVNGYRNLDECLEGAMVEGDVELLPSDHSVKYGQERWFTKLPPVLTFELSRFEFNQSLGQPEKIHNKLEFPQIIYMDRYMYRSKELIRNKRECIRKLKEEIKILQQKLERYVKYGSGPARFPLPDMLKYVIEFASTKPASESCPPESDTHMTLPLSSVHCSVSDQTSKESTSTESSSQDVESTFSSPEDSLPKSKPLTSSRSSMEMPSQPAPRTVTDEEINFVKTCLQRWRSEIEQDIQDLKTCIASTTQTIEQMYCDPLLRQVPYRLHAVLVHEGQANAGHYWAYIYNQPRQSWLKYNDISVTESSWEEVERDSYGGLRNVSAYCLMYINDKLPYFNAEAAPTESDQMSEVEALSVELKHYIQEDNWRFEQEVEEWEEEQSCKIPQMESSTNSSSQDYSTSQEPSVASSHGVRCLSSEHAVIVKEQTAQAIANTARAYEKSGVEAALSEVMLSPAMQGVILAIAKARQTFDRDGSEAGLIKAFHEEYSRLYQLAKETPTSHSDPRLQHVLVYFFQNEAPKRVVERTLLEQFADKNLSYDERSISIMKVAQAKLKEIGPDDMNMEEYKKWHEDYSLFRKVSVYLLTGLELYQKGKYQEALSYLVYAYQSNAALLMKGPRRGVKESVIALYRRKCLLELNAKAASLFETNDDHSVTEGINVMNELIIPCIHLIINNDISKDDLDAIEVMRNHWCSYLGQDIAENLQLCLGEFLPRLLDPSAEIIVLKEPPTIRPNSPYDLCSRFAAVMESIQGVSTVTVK
# Method in brief: as §1
smiles,measurement,setting,value
CC(NC(=O)CCl)c1csc(-c2ccccc2)n1.Cl (centres undefined),log2 ratio of Biotin-Ahx-Ub-VS probe labelling,USP19,-0.563
same,log2 ratio of Biotin-Ahx-Ub-VS probe labelling,USP24,-0.822
same,log2 ratio of Biotin-Ahx-Ub-VS probe labelling,USP25,-0.638
same,log2 ratio of Biotin-Ahx-Ub-VS probe labelling,USP28,-1.79 (active)

# Source: the supplement of paper PMC11732987, “Enantioselective OTUD7B fragment discovery through chemoproteomics screening and high-throughput optimisation” (Communications Chemistry, 2025)
